Screens (PubChem)
Sampled rows, rich in hits. Any-hit rate of the full collection: about 5.8%.
VP16 counter: counter-screen for ROR gamma inhibitors: Gal4-VP16 reporter; Potency, µM (top dose mostly 53.6 µM), usual class: inhibitors; Drosophila S2 Gal4-VP16 UAS-luciferase, luminescence, 20 h; hit rate 3.5% among 310,000;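 note: Gal4-VP16 expression switched on by copper sulfate through the metallothionein promoter; nearly all actives have a fitted effect of over 50% in size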
TRPV1 PAM: human TRPV1 potentiation; potentiation, % at 8.33 µM; TRPV1-expressing cells, Fluo-8 calcium influx, capsaicin EC20 potentiation; Q8NER1; hit rate 0.02% among 320,000; in the data active = potentiation above about 80%; inconclusive = between about 30% and that limit
Target sequence (Q8NER1 whole entry, looked up): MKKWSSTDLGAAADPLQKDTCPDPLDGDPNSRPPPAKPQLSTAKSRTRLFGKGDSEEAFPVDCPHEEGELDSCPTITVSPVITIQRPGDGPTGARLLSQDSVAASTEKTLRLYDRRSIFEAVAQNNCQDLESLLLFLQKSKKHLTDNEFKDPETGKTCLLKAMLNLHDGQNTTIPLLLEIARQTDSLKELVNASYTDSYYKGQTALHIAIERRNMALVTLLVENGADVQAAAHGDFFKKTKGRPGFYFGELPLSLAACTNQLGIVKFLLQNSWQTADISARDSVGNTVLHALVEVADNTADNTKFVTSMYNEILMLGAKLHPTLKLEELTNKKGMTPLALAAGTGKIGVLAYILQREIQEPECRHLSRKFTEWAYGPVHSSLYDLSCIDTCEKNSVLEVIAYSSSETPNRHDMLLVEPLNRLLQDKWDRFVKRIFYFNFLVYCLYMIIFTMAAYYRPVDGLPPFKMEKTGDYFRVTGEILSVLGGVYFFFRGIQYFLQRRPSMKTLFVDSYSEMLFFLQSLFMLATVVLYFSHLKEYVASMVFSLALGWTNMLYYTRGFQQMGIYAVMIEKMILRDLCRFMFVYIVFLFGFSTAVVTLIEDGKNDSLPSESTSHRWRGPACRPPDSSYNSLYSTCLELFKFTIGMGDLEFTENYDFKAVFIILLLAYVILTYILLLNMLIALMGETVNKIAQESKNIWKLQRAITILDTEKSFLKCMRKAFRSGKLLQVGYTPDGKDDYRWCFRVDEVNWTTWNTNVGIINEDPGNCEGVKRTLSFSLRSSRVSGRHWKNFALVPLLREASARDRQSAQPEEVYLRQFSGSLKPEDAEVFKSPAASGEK
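TRPV1-expressing cells were cultured overnight at 35.5C and loaded with Fluo-8 calcium dye for 40 to 90 min at room temperature. After a 10 s baseline, compound was added and calcium influx was read kinetically for 3 min (ex 480/em 520 nm).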
RORg inh: blocks mouse ROR gamma transcriptional activity | Drosophila S2 Gal4-RORgamma UAS-luciferase reporter, 20 h | hit rate 5.4% among 310,000 | Potency, µM (highest dose often 53.6 µM), usual class: inhibitors | P51450; note: nearly all actives have a fitted effect of over 60% in size
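Stable Schneider cell line, Gal4 DNA-binding domain fused to ROR gamma, UAS-luciferase. Cmpd 1 hr RT → CuSO4 700 uM final → 20 hr RT → luciferase reagent 10 min → luminescence.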
uPA surface inh: inhibitors of cell surface uPA generation; cell surface uPA generation assay, qHTS; Potency, µM (highest dose often 38.3 µM), most hits filed as inhibitors; hit rate 0.31% among 330,000; active = well fitted inhibition curve with a large enough effect; inconclusive = small, poorly fitted or top-dose-only effect; inactive = no such curve, though single readings can be large or run the other way; tested in mouse RAW 264.7 cells; note: nearly all actives have a fitted effect of over 55% in size
TRPV1 ag: agonists of human vanilloid receptor 1 (TRPV1). activation, % at 8.33 µM. TRPV1-expressing cells, Fluo-8 calcium influx, agonist mode. hit rate 0.19% among 320,000. Q8NER1; in the data active = activation above about 80%; inconclusive = between about 30% and that limit
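TRPV1-expressing cells were cultured overnight at 35.5C and loaded with Fluo-8 calcium dye for 40 to 90 min at room temperature. After a 10 s baseline, compound was added and calcium influx was read kinetically for 3 min (ex 480/em 520 nm).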
Numbers stand for hits; . = inactive; ? = inconclusive; / = no result given; [ ] = another dose, or the depositor's remark. Unless noted, calls come from the whole dose curve; as a rule, active = well fitted curve in the direction sought with a large enough effect; inconclusive = small, poorly fitted or top-dose-only effect, or another doubt; inactive = no such curve, though single readings can be large; an effect the other way counts as inactive or inconclusive.

SMILES	VP16 counter	TRPV1 PAM	RORg inh	uPA surface inh	TRPV1 ag
Cc1cc(C)c(C(=O)/C=C/C=C/c2ccccc2)c(=O)[nH]1	.	.	?	.	.
CCN(C(=O)Cn1cnc2c(nc3n2CCCCC3)c1=O)c1cccc(Cl)c1	.	.	.	.	.
COC(=O)C1=C(C)NC(C)=C(C(=O)OCCNCc2ccccc2)C1c1cccc([N+](=O)[O-])c1 (stereo unspecified)	.	/	.	/	/
Cc1nn(C)c(C(=O)NN)c1Cl	.	.	11µM	.	.
CN(CC[C@@H](Oc1ccc(-c2ccccc2)cc1)c1ccc(F)cc1)CC(=O)O	.	/	.	/	/
Cc1nn(CCC(=O)NNC(=S)Nc2ccc(F)cc2)c(C)c1[N+](=O)[O-]	.	.	.	.	.
Cc1ccc(S(=O)(=O)N(Cc2ccc(F)cc2)C(=O)N2CCN(C)CC2)cc1	/	.	/	.	.
COc1ccccc1NS(=O)(=O)c1cccc(C(=O)N/N=C/c2cn(-c3ccccc3)nc2-c2ccccc2)c1	6.3µM	.	1.6µM	.	.
O=C(NC1CCCCCCC1)c1cccc(Cl)c1	?	.	.	.	?
O=C(COc1ccc(Cl)cc1Cl)NNC(=S)Nc1ccc(F)cc1	?	.	3.5µM	/	.
COc1ccc(-c2csc(CCn3nc(C)cc3C)n2)cc1OC	.	.	.	.	.
C=CCn1c(SCC(C)=O)nc2scc(-c3ccc(C)o3)c2c1=O	.	.	.	.	.
CC(=O)N[C@@H](CC(=O)O)C(=O)N[C@@H](CCC(=O)O)C(=O)O	.	/	.	/	/
CCc1ccc(NC(=S)Nc2cccc3cnccc23)cc1	?	.	11µM	.	.
O=C(CSc1nnc(SCc2ccc(Cl)cc2)s1)N/N=C/c1c[nH]c2ccccc12	8.9µM	.	11µM	.	.
CC(=O)NNC(=O)c1[nH]c2ccc(Cl)cc2c1-c1ccccc1	.	.	.	.	.
c1ccc(-c2ccc3c(c2)c2c4n3CCN=C4CCC2)cc1	?	.	11.2µM	/	.
Cc1cc2c(N)cccc2nn1	.	.	12.6µM	.	.
Oc1c(CN2CCN(c3ccccc3)CC2)cc(Br)c2cccnc12	0.891µM	.	0.562µM	?	.
COc1ccc(-c2nc3ccc(C)cn3c2NCc2ccc3c(c2)OCO3)cc1	.	.	.	.	81
O=C(O)CCC(=O)Nc1nnc(C(F)(F)F)s1	.	.	.	.	.
CCCOc1ccc(Cn2cnc3ccccc32)cc1	?	.	16µM	.	.
CS(=O)(=O)Nc1ccc(C(=O)Nc2cccc([N+](=O)[O-])c2)cc1	.	.	.	.	.
Cc1nn(Cc2ccc(C(=O)NN)o2)c(C)c1Cl	.	.	.	.	?
N=C(N)N1Cc2ccccc2C(O)C1 (stereo unspecified)	.	/	.	/	/
SMILES	VP16 counter	TRPV1 PAM	RORg inh	uPA surface inh	TRPV1 ag
CCOC(=O)c1cnc(-n2nc(C)cc2C)nc1NNc1nc(-c2ccccc2)cc(-c2ccccc2)n1	0.71µM	.	0.79µM	.	?
COc1ccccc1CCn1c(=O)cnc2cncnc21	.	/	.	/	/
Cc1ccc(-n2c(CNc3ccc(C)c(Cl)c3)n[nH]c2=S)cc1	.	.	2.5µM	.	.
Cc1cccc(CNc2nc(-c3ccccc3CN(C)C)nc3ccccc23)c1	?	/	22µM	/	/
CCCCCCCCCCCCCCCCOC[C@H](COP(=O)([O-])OCC[N+](C)(C)C)OC(=O)CCCCCCCC(=O)O	?	/	.	/	/
CCN(CC(=O)NC(=O)NCc1ccccc1)Cc1ccccc1	.	.	.	.	?
S=c1[nH]nc(Cc2cccs2)n1-c1ccccc1	?	.	11µM	.	.
COCc1ccc(C(=O)OC(C)C(=O)Nc2c(C)n(C)n(-c3ccccc3)c2=O)cc1 (stereo unspecified)	/	?	/	.	.
Cc1ccc(NC(=O)c2ccc3c(c2)S(=O)(=O)c2ccccc2C3=O)cc1S(=O)(=O)N1CCOCC1	.	.	.	.	.
N#CC(C#N)=C1C=CC=CN1/C(=C\c1ccco1)C(=O)c1ccc(Cl)cc1	1.12µM	.	5.01µM	.	?
N[C@@H](Cc1cc(-c2ccc(Cl)cc2Cl)cc(CP(=O)(O)O)c1O)C(=O)O	.	/	.	/	/
Cc1ccccc1-n1c(-c2cccnc2)n[nH]c1=S	.	.	?	/	.
O=C(O)c1cccc2cccnc12	.	.	.	.	.
Cc1ccc(C(=O)NC2CCN(S(=O)(=O)c3ccccc3)CC2)cc1	.	.	.	.	.
COc1cc(OC)cc(C(=O)Nc2nnc(-c3cccnc3)o2)c1	4.47µM	.	1.41µM	.	.
Cc1ccc(C2CCN(C(=S)NC(C)(C)C)C2)cc1 (stereo unspecified)	.	.	?	.	.
Cc1ccc(NC(=O)NC(=S)NC(=O)c2ccccc2)cc1	?	.	2.51µM	.	.
Cc1ccc(-c2nc3ccccn3c2NCc2ccc3c(c2)OCO3)cc1	.	.	.	.	.
O=C(Nc1cc(F)ccc1F)N1CCN(c2ccnc3cc(Cl)ccc23)CC1	12.6µM	.	.	.	?
CC(=O)NC1(C(F)(F)F)C(=O)N(Cc2ccccc2)C2=C1C(=O)CC(C)(C)C2 (stereo unspecified)	.	.	.	.	.
O=C(O)COc1c(-c2ccco2)oc2ccccc2c1=O	.	.	.	.	.
COc1ccc(OC)c(NC(=O)CSc2ccc(-c3ccco3)nn2)c1	.	.	.	.	.
